Shown are actives, neighbours in structure and some others; about 19% of the full set was active somewhere.
DT40 TDP1 CPT: qHTS for Inhibitors of human tyrosyl-DNA phosphodiesterase 1 (TDP1): qHTS in cells in presence of CPT. hit rate 12% among 420,000. chicken DT40 Tdp1-/-;hTDP1 cells + 20 nM CPT, ATP luminescence, 48 h. Potency, µM (series often up to 46.2 µM), inactives show top-dose activity change, negative = growth inhibition, hits mostly inhibitors. AID 686979, 2013; note: potency is the fitted concentration of half-maximal effect; nearly all actives have a fitted effect of over 55% in size
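Chicken DT40 Tdp1-/- cells complemented with human TDP1, 400 cells/well, exposed to compounds plus 20 nM camptothecin for at least 48 h at 37 C; viability read as ATP content by CellTiter-Glo luminescence.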
HT1080 IDH1KD tx: qHTS for induction of synthetic lethality in tumor cells producing 2HG: qHTS for the HT-1080-IDH1KD cell line; hit rate 2% among 360,000; Potency, µM (top dose mostly 46.1 µM), inactives show at the highest dose activity, negative = toxicity, usual class: cytotoxic; HT-1080 IDH1 knockdown viability, ATP luminescence, 48 h; AID 686971, 2013;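 note: potency is the fitted concentration of half-maximal effect; 0% = DMSO wells and -100% = cell-free medium wells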
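% activity derives from luminescence (CellTiter-Glo), normalised to DMSO and no-cell wells. HT-1080-IDH1KD cells, 750/well, had 48 h compound exposure at 37 °C.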
TDP1 cell noCPT: qHTS for Inhibitors of human tyrosyl-DNA phosphodiesterase 1 (TDP1): qHTS in cells in absence of CPT; DT40 Tdp1-/- hTDP1 cells, no CPT, ATP luminescence, 48 h; Potency, µM (top dose mostly 46.2 µM), for inactives: top-dose activity change, negative = growth inhibition, hits mostly inhibitors; hit rate 15% among 420,000; AID 686978, 2013; note: potency is the fitted concentration of half-maximal effect; nearly all actives have a fitted effect of over 55% in size
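DT40 Tdp1-/-;hTDP1 cells, no CPT (DMSO vehicle only), 400 cells/well; compounds pin-transferred; ≥48 hr, 37 °C; CellTiter-Glo 30 min RT dark, luminescence read.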
HT1080-NT tox: qHTS for induction of synthetic lethality in tumor cells producing 2HG: qHTS for the HT-1080-NT fibrosarcoma cell line; HT-1080-NT fibrosarcoma viability, CellTiter-Glo ATP luminescence, 48 h; Potency, µM (titrated, usually from 46.1 µM), for inactives: at the highest dose activity, negative = less viability, usual class: cytotoxic; hit rate 1.6% among 360,000; AID 686970, 2013;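 note: NT is the 2HG producing partner of a matched IDH1 knockdown line; potency is the fitted concentration of half-maximal effect; 0% = DMSO-treated cells and -100% = media-only wells without cells; nearly all actives have a fitted effect of over 55% in size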
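Compounds were tested in concentration-response format on HT-1080-NT cells for 48 hours at 37 degrees C. Cell viability came from CellTiter-Glo luminescence; curves were classified by r2, response magnitude and activity.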
IL1B secr inh: qHTS for Inhibitors of Inflammasome Signaling: IL-1-beta AlphaLISA Primary Screen; THP-1 LPS/ATP IL-1B secretion, AlphaLISA, 16 h; active compounds read low; activity change, % at 57.5 µM; hit rate 4.7% among 360,000; in the data active = activity change below about -50%; inconclusive = mostly about -30% to -49%
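THP-1 cells pretreated 1 hr with compounds (up to 57.5 uM final), then stimulated with LPS (250 ng/mL final) plus ATP (1.25 mM final); secreted IL-1B measured by AlphaLISA after 16 hr, decreased signal indicating inhibition.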
* hit, by the source's call. Unless noted, calls come from the whole dose curve; as a rule, active = well fitted curve in the direction sought with a large enough effect; inconclusive = small, poorly fitted or top-dose-only effect, or another doubt; inactive = no such curve, though single readings can be large; an effect the other way counts as inactive or inconclusive. Unless noted, % is set by controls: 0 for no effect and ±100 for the full control effect.

`Cc1c([N+](=O)[O-])c2ccc(O)cc2n1-c1ccccc1` gave DT40 TDP1 CPT inconclusive, HT1080 IDH1KD tx -4%, TDP1 cell noCPT inconclusive, HT1080-NT tox -10% and IL1B secr inh 0.
For O=S(=O)(c1ccc2ccccc2c1)N1CCC(c2nc(-c3ccncc3)no2)CC1 the results were DT40 TDP1 CPT 16µM*, HT1080 IDH1KD tx -3%, TDP1 cell noCPT 9.2µM*, HT1080-NT tox -1% and IL1B secr inh -18.
For CC(=O)N1c2ccccc2CC1C(=O)N1CCN(c2cccc(C)c2C)CC1 (centres undefined) the results were DT40 TDP1 CPT 23µM* and TDP1 cell noCPT 15µM*.
For CCc1sc(C(=O)Nc2ccc3nc(C)sc3c2)cc1C the results were DT40 TDP1 CPT inconclusive, HT1080 IDH1KD tx -4%, TDP1 cell noCPT inconclusive, HT1080-NT tox -4% and IL1B secr inh -52*.
Cc1cc2nc(-c3ccc(C#N)cc3)c(Cc3ccsc3)n2c(C)c1Br was read as DT40 TDP1 CPT 16µM*, HT1080 IDH1KD tx inconclusive, TDP1 cell noCPT 16µM*, HT1080-NT tox -27% and IL1B secr inh 4.
`Cc1ccc(Cn2cc(CCC(=O)NCc3ccccc3F)c3ccccc32)cc1` gave DT40 TDP1 CPT -12% and TDP1 cell noCPT -23%.
Screening CC(C)C(NC(=O)c1ccco1)C(=O)OCc1cc([N+](=O)[O-])cc2c1OCOC2 (centres undefined) returned DT40 TDP1 CPT inconclusive, HT1080 IDH1KD tx 4%, TDP1 cell noCPT inconclusive, HT1080-NT tox 9% and IL1B secr inh 28.
O=C(NCCC1=CCCCC1)C(=O)NCc1ccncc1 was read as DT40 TDP1 CPT -9%, HT1080 IDH1KD tx -1%, TDP1 cell noCPT -26%, HT1080-NT tox 8% and IL1B secr inh 21.
O=C(NCc1cccnc1)/C(=C\c1ccc(-c2cccc(Cl)c2)o1)S(=O)(=O)c1ccccc1 was read as DT40 TDP1 CPT 4.6µM*, HT1080 IDH1KD tx inconclusive, TDP1 cell noCPT 5.2µM*, HT1080-NT tox -18% and IL1B secr inh -105*.
`CCOc1ncccc1C(=O)Nc1ccc(S(=O)(=O)N2CC(C)CC(C)C2)cc1` (centres undefined) gave DT40 TDP1 CPT -25%, HT1080 IDH1KD tx 8%, TDP1 cell noCPT inconclusive, HT1080-NT tox 10% and IL1B secr inh 21.
`Cc1ccc2nc(-c3ccccc3)cn2c1` gave DT40 TDP1 CPT inconclusive, HT1080 IDH1KD tx 12µM*, TDP1 cell noCPT 18µM*, HT1080-NT tox 12µM* and IL1B secr inh 0.
Screening Cc1cccc(N=N/C(=C\O)C(=O)c2cccs2)c1 returned DT40 TDP1 CPT inconclusive, HT1080 IDH1KD tx 13µM*, TDP1 cell noCPT inconclusive, HT1080-NT tox inconclusive and IL1B secr inh -67*.
`CCOC(=O)C1=CN(Cc2cccc(-c3ccc4c(c3)OCO4)c2)S(=O)(=O)N(C)C1C` (centres undefined) gave DT40 TDP1 CPT inconclusive, HT1080 IDH1KD tx 3%, TDP1 cell noCPT 23µM*, HT1080-NT tox 1% and IL1B secr inh -6.
Cc1cc(C)c(/C=C/c2onc(C)c2S(=O)(=O)N2CCC(C(=O)NCc3ccccc3Cl)CC2)c(C)c1 was read as DT40 TDP1 CPT -27% and TDP1 cell noCPT inconclusive.
`CCN(c1ccc(OC)cc1)S(=O)(=O)c1nnc(NC(=O)CC(C)C)s1` gave DT40 TDP1 CPT -20%, HT1080 IDH1KD tx 14%, TDP1 cell noCPT 2%, HT1080-NT tox 10% and IL1B secr inh -53*.
C=CCc1cccc(/C=N/NC(=O)C(=O)Nc2ccc(C)cc2)c1O was read as DT40 TDP1 CPT 3.7µM*, HT1080 IDH1KD tx -17%, TDP1 cell noCPT 5.2µM*, HT1080-NT tox -10% and IL1B secr inh 31.
`CCc1ccc(CNC(=O)c2ccc3c(c2)nc2n3CCOC2)cc1` gave DT40 TDP1 CPT -24% and TDP1 cell noCPT inconclusive.
CCc1cc2c3c([nH]c2cc1S(=O)(=O)N1CCC2(CC1)OCCO2)CCCC3=O was read as DT40 TDP1 CPT 23µM*, HT1080 IDH1KD tx -15%, TDP1 cell noCPT 16µM*, HT1080-NT tox -15% and IL1B secr inh -16.
For CCOC(=O)c1ccc(NC(=O)C2CCN(S(=O)(=O)c3ccccc3)CC2)cc1 the results were DT40 TDP1 CPT 26µM*, HT1080 IDH1KD tx 0%, TDP1 cell noCPT inconclusive, HT1080-NT tox 0% and IL1B secr inh 6.
For CC1CCc2nn(CC(=O)NCc3ccc(F)cc3)cc2C1 (centres undefined) the results were DT40 TDP1 CPT inconclusive, HT1080 IDH1KD tx -3%, TDP1 cell noCPT inconclusive, HT1080-NT tox 1% and IL1B secr inh 12.
Cc1ccc(NC(=O)c2ccc([N+](=O)[O-])o2)cc1S(=O)(=O)N1CCOCC1 was read as DT40 TDP1 CPT 5.2µM*, HT1080 IDH1KD tx 6.5µM*, TDP1 cell noCPT 4.6µM*, HT1080-NT tox inconclusive and IL1B secr inh -94*.
COc1ccccc1NC(C)C(=O)c1c[nH]c2ccccc12 (centres undefined) was read as DT40 TDP1 CPT 11µM* and TDP1 cell noCPT inconclusive.
Screening COC(=O)c1ccc2nc(C3CCCCC3)c(Cc3ccc(OC)cc3C)n2c1 returned DT40 TDP1 CPT inconclusive, HT1080 IDH1KD tx -5%, TDP1 cell noCPT inconclusive, HT1080-NT tox 1% and IL1B secr inh -29.
`O=C(c1ccc2c(c1)[nH]c(=S)n1c3ccccc3nc21)N1CCN(c2ncccn2)CC1` gave DT40 TDP1 CPT 21µM*, HT1080 IDH1KD tx -2%, TDP1 cell noCPT inconclusive, HT1080-NT tox -13% and IL1B secr inh -23.
`COc1ccc(/C=N/NC(=O)c2cccnc2)cc1O` gave DT40 TDP1 CPT 0%, HT1080 IDH1KD tx 17%, TDP1 cell noCPT -2%, HT1080-NT tox 7% and IL1B secr inh 15.

Screens from PubChem BioAssay.
